Data reported in PubChem BioAssay AID641 (Vanderbilt High Throughput Screening Facility, 2007).
Screen size: about 58,000 compounds; about 3,400 (5.9%) were called active. The full list was thinned out, with actives kept by preference. Unmarked numbers belong to inactive results.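 How the source made its calls: active means luminescence count or its row- and column-corrected plate score outside the 99.7% band of the plate's sample wells, on either side; inactive means the rest.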

target: D(1A) dopamine receptor (Homo sapiens) (UniProt P21728); experiment: D1 CRE-luciferase signal change, two-sided – cell-based, HEK293 D1, dopamine EC30, D1 allosteric modulator project, primary screen (AID 641); conditions: dopamine EC30 potentiation, at 10 µM, actives deviate in either direction
Sequence (P21728 whole entry, looked up): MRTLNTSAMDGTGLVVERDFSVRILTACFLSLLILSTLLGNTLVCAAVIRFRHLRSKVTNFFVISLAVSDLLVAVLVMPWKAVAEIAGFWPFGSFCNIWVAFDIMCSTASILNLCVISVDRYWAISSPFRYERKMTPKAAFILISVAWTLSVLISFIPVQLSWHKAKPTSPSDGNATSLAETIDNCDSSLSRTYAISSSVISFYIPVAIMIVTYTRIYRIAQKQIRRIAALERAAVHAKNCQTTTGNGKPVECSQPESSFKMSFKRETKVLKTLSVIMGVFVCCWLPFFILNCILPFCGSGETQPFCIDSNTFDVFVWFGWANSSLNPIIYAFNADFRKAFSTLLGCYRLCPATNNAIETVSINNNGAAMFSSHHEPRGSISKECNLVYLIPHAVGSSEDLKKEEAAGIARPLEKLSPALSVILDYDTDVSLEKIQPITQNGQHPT

SMILES	B-score
CCN(CC)C(=O)CSc1nnc(-c2cccc(OC)c2)o1	-0.393
COc1ccc(C2CC(c3ccc(Cl)cc3Cl)Nc3nc(N)nn32)cc1OC (stereo not given)	-0.179
COC(=O)c1ccc(CSc2nc3ccccc3c(=O)n2-c2cccc(OC)c2)o1	2.88
Cc1nn2c3ccccc3nc2n(C)c1=O	0.34
CCC(C)(C)n1nnnc1C(c1ccccc1OC)N1CCSCC1 (stereo not given)	-0.522
Cc1ccc(N(CC(O)CN2CCCC2)S(=O)(=O)c2ccccc2)cc1 (stereo not given)	0.09
COc1ccc(OC)c(Nc2nc(-c3ccc(O)c(O)c3)cs2)c1	-0.798
COc1ccc(Nc2cc(C)nc(-n3nc(C)cc3C)n2)cc1	7.36 (active)
Cc1nc(N2CCN(c3ncccn3)CC2)c2oc3ccccc3c2n1	3.11
CC(=O)NCCc1ccc(S(=O)(=O)N(C)C2CCS(=O)(=O)C2)cc1 (stereo not given)	1.13
COc1cccc(CNC(=O)C2CCN(S(=O)(=O)c3cccc4cccnc34)CC2)c1	0.421
c1ccc(CSc2nnc(-c3ccco3)c(-c3ccco3)n2)cc1	0.706
CCC1C(C#N)=C(SC)NC2=C1C(=O)CC(C)(C)C2 (stereo not given)	-0.282
COCCCNC(=O)c1c(F)c(F)c(F)c(F)c1F	-0.712
CCOc1cc(C(=O)N2CCc3cc(OC)c(OC)cc3C2)ccc1OC(F)F	15.1 (active)
CCOC(=O)N1CCC(NC(=O)c2cnn3ccccc23)CC1	0.314
CC(=O)Oc1ccc(C)cc1N1C(=O)c2ccc(C(=O)O)cc2C1=O	-0.324
Cc1cc(C)c2c(n1)nn1c(N3CCOCC3)cc(C)nc21	1.9
Cc1cc(C)c2c(n1)nn1c(N3CCN(c4cccc(Cl)c4)CC3)cc(C)nc21	-0.0327
COc1ccc(-c2nc(CS(=O)CC(=O)N3CCc4ccccc4C3)c(C)o2)cc1 (stereo not given)	-0.182
CCOC(=O)c1c(NC(=O)CSc2nnc(Cc3csc(N)n3)n2C)sc(C)c1C	4.94 (active)
O=C(c1ccco1)N1CCN(C(=O)C2CC(c3ccc(F)cc3)=NO2)CC1 (stereo not given)	-0.404
CCOc1ccc2[nH]c(=O)c(CN(Cc3nnnn3CCc3ccccc3)CC3CCCO3)cc2c1 (stereo not given)	1.9
COc1cccc(NC(=O)Nc2nnc(N3CCCCC3C)s2)c1 (stereo not given)	-0.931
CC1CCCN(Cc2nc3c(c(=O)n(C)c(=O)n3C)n2Cc2cccc3ccccc23)C1 (stereo not given)	-0.313

SMILES	B-score
Cc1ccccc1Cn1c(=O)[nH]c2ccccc21	-0.259
COc1ccc(-c2nnc(SCC(=O)NC3CCCCC3)o2)cc1OC	5.11 (active)
CCCc1nc(N)nc2c1C(=O)CC(C)(C)C2	14.2 (active)
Cc1cccc(N2CCN(C(c3ccccc3)c3nnnn3CC3CCCO3)CC2)c1C (stereo not given)	-1.87
Nc1nc2n(n1)C(c1ccco1)CC(c1ccc(Cl)c(Cl)c1)N2 (stereo not given)	0.226
Cc1noc(C)c1S(=O)(=O)N(CC(=O)NCc1ccc(Cl)cc1)c1ccc2c(c1)OCO2	0.0431
Cc1cc(C)c2nc(N3CCCC3)c(C#N)cc2c1	0.082
CCc1cc(=O)oc2cc(OCC(=O)N3CCCc4ccccc43)ccc12	8.41 (active)
COCCn1c(-c2ccc(OC)c(OC)c2)nc2ccccc21	1.2
CCOc1ccc(-c2nnc3ccc(SC)nn23)cc1	-4.57 (active)
c1coc(-c2nc3nc4ccccc4n3nc2-c2ccco2)c1	2.64 (active)
Cc1ccc(SCc2cc(=O)[nH]c(N3CCCCC3)n2)cc1	1.14
COc1ccc(N2CC(C)Cn3c2nc2c3c(=O)n(Cc3ccccc3F)c(=O)n2C)c(OC)c1 (stereo not given)	0.483
CSc1nnc(CNC(=O)c2ccccc2)n1-c1ccc(F)cc1	-0.759
CCOC(=O)CN1C(=O)C(O)(CC(=O)c2ccccn2)c2ccccc21 (stereo not given)	-0.341
CCOc1cccc(=O)c2c(C)n(CC3CCCO3)c(C)c12 (stereo not given)	0.961
Cc1ccccc1OCC(=O)Nc1ccc(N2CCN(C(=O)C(C)C)CC2)c(Cl)c1	-0.399
c1ccc(-n2ncc(-c3nn[nH]n3)n2)cc1	-1.26
O=C(CSc1nnc(-c2cccs2)n1Cc1ccco1)c1ccc2c(c1)OCO2	-1.01
CCC(=O)N1c2ccc(S(=O)(=O)CCC(=O)N3CCN(c4ccccc4)CC3)cc2CC1C (stereo not given)	0.966
Cc1noc(NS(=O)(=O)c2ccc(N3CC(O)=C(c4ccccc4)C3=N)cc2)c1C	0.215
COC(=O)c1ccc(NC(=O)CN(c2ccc(C)cc2)S(=O)(=O)c2c(C)n[nH]c2C)cc1	-1.32
COC(=O)C(C)Sc1nc2c(c(=O)n(C)c(=O)n2C)n1Cc1cccc(C)c1 (stereo not given)	0.892
COC(=O)c1ccccc1NC(=O)CSc1ccccn1	3.05
O=C(COC(=O)c1ccc2c(c1)OCCO2)NCc1ccccc1	0.524

SMILES	B-score
CC(C)c1cc(C(=O)O)on1	3.98 (active)
CN=C1SC(C(=O)O)CC(=O)N1C (stereo not given)	-0.346
COc1ccc(-c2cc(C(F)(F)F)nc(SCCC(=O)NCc3ccco3)n2)cc1	0.0331
Cc1nn(-c2ccccc2)c2c1C(=O)NC(=O)C(C)(C)C2	20.5 (active)
COc1ccc(CCNC(=O)c2cc(-c3ccc4c(c3)OCO4)on2)cc1OC	0.448
Cc1cccc(-n2nc3c(c2NC(=O)c2ccc(Br)o2)CSC3)c1C	0.109
O=C(NCCN1CCOCC1)c1ccc2c(c1)ncn2C1CCCC1	-0.956
CC(C)OCCCNc1ncnc2c1[nH]c1ccc(F)cc12	-3.37 (active)
Cn1c(C(=O)NCCCN2CCCCC2)cc2sccc21	-0.452
Cc1ccc(CNC(=O)CCCNC(=O)c2ccc(Cl)cc2)n1C	-1.3
O=C(Cn1cnc2c(cnn2-c2ccc(F)cc2)c1=O)NCCc1ccccc1	-0.343
COC(=O)c1cnn2c(C(F)(F)F)cc(-c3ccco3)nc12	1.18
COc1ncnc2c1N=C1CC(C)(C)CC(N)=C1S2	3.41 (active)
CCOC(=O)[C@H]1CCC[C@@H](NS(=O)(=O)c2ccc(NC(C)=O)cc2)C1	-0.0967
Nc1ccc(-c2nnc(-c3ccc(-c4ccccc4)cc3)o2)cc1	-0.481
Nc1c(C(=O)NCc2ccccc2)nnn1Cc1cccc(Cl)c1	0.392
CCn1cc(C(=O)NCc2ccc(OC)cc2OC)c(=O)c2ccc(C)nc21	5.55 (active)
CC1(C)CC(=O)C=C(NC2CC(C)(C)NC(C)(C)C2)C1	-0.998
CC1CCCCN1CC(=O)NCc1ccc2c(c1)OCO2 (stereo not given)	0.0178
Cc1ccc(-c2cc(C(F)(F)F)n3nc(C(=O)N4CCCC4)cc3n2)cc1	1.18
COc1cccc(N2CC(C(=O)Nc3c(C)cccc3C)CC2=O)c1 (stereo not given)	0.869
CCOc1ccc2c(c1)cc(CN(C(=O)CC)C1CCCCC1)c1nnnn12	12.6 (active)
O=C(C1=C(O)C(=O)N(c2ncccn2)C1c1cccs1)c1ccco1 (stereo not given)	-0.746
Fc1c(F)c(C(F)(F)F)c(F)c(F)c1N1CCN(c2ccc3nnc(C(F)(F)F)n3n2)CC1	0.11
CCCc1nc(N2CCN(C)CC2)c2sc(=S)n(-c3ccccc3)c2n1	0.374

SMILES	B-score
COc1ccc(CCNc2ncnc3nc[nH]c23)cc1OC	12.7 (active)
COc1ccc(CCNC(=O)c2cc3sccc3n2C)cc1OC	4.1 (active)
COc1ccc(-n2nc3c(c2NC(=O)Cc2cccc(C)c2)CS(=O)C3)cc1 (stereo not given)	0.123
Cc1ccc2c(c1)N(CCCC(=O)NCc1cccnc1)C(=O)CO2	-0.742
CC1(C)CC(=O)c2cc(OCC(=O)NCC3CCCO3)ccc2O1 (stereo not given)	-0.0202
CCOc1ccc(-c2nnn(CC(=O)N3CCN(c4ccc(F)cc4)CC3)n2)cc1OCC	-0.401
COc1ccc(-n2ncc3c(N4CCCc5ccccc54)ncnc32)cc1	0.526
Cn1c(SCC(=O)N2CCOCC2)nnc1-c1ccc(NC(=O)c2ccccc2F)cc1	-0.459
Cc1noc(C)c1S(=O)(=O)N1CCCC(C(=O)Nc2nccs2)C1 (stereo not given)	-0.254
Cc1ccc2nc(NCCCNC(=O)c3cnccn3)c(C#N)cc2c1	0.787
O=C1CCCN1CCCNc1ncnc2c1[nH]c1ccccc12	-0.02
C/C(=C\C(=O)c1ccccc1)Nc1cccc(O)c1	4.14 (active)
Cc1cc(Cl)c(S(=O)(=O)NCc2cccnc2)cc1OCC(N)=O	0.213
Cc1nc(-c2ccc(NC(=O)c3cccs3)cc2)cs1	-5.86 (active)
CC1=CC(C)(C)N(C(=O)CSc2nccn2C)c2cc(C)ccc21	-0.925
CCCC(=O)N(CCc1ccccc1)Cc1nc2ccccc2c(=O)[nH]1	0.0641
CCCCn1c(SCC(=O)NCC2CCCO2)nc2ccc(N3CCOCC3)cc2c1=O (stereo not given)	0.249
CN(C)/C=C1/C(=O)Nc2ccccc21	0.196
COCCN1Cc2cccc(C(=O)Nc3ccccc3OC)c2C1=O	0.446
Cc1cc(Nc2ccc(Br)cc2F)n2ncnc2n1	-0.165
O=C(CSc1ncccn1)NCCc1ccccc1	0.879
COc1ccccc1Nc1nc(N)nc(CN(C)C2CCCCC2)n1	-0.094
CCOc1cc(/C=N/O)cc(Br)c1OC	10.9 (active)
CCOC(=O)C1CCCN(C(=O)c2cncc(Br)c2)C1 (stereo not given)	0.42
COc1ccc(CCN2CNc3c(c(=O)n(C)c(=O)n3C)C2)cc1OC	-0.27
